Read-out in test [1]: Transforming growth factor beta 1 (TGFb1), TGFB1 (gene 7040)
The test is described as follows: BSK_KF3CT_TGFb1: BioMAP Diversity Plus: KF3CT Assay for Transforming growth factor beta 1 (TGFb1) Biomarker Activity (AID 2283072). As to conditions: primary human keratinocytes with fibroblasts; actives raise or lower the signal. The method in brief: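 Read-out: ELISA for TGF-b1 in keratinocyte/foreskin fibroblast human skin co-culture, 24 h after dosing; bidirectional curve fit vs DMSO baseline; gain or loss of signal scored.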

Read-out in test [2]: C-C motif chemokine 2 (Homo sapiens) (UniProt P13500)
The test is described as follows: BSK_KF3CT_MCP1: BioMAP Diversity Plus: KF3CT Assay for Monocyte Chemoattractant Protein 1 (MCP1/CCL2) Biomarker Activity (AID 2283073). The note with it: primary human keratinocytes with fibroblasts; actives raise or lower the signal. A digest of the protocol: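 Human keratinocyte plus foreskin fibroblast primary co-culture exposed to chemical for 24 h. MCP-1 levels measured by ELISA. Bidirectional curve fitting relative to DMSO negative control as baseline.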

Read-out in test [3]: Matrix Metallopeptidase 9 (MMP9), MMP9 (gene 4318)
The test is described as follows: BSK_KF3CT_MMP9: BioMAP Diversity Plus: KF3CT Assay for Matrix Metallopeptidase 9 (MMP9) Biomarker Activity (AID 2283074).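 On AC50: MMP9 protein level quantified by ELISA in the co-culture.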 As to conditions: primary human keratinocytes with fibroblasts; actives raise or lower the signal. A digest of the protocol: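 ELISA read-out of MMP-9 at 24 h post-dosing in a co-culture of human skin keratinocytes and foreskin fibroblasts. Gain or loss of signal was fitted in both directions against DMSO.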

Read-out in test [4]: urokinase plasminogen activator (uPA), PLAU (gene 5328)
The test is described as follows: BSK_KF3CT_uPA: BioMAP Diversity Plus: KF3CT Assay for urokinase plasminogen activator (uPA) Biomarker Activity (AID 2283075). As to conditions: primary human keratinocytes with fibroblasts; actives raise or lower the signal. The method in brief:
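Skin co-culture (keratinocytes + foreskin fibroblasts), human primary; 24 h post-dose; uPA by ELISA; gain/loss fit vs DMSO baseline.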

Read-out in test [5]: E-selectin (Homo sapiens) (UniProt P16581)
The test is described as follows: BSK_LPS_Eselectin: BioMAP Diversity Plus: LPS Assay for Eselectin Biomarker Activity (AID 2283077). The note with it: primary human HUVEC with PBMC; actives raise or lower the signal. A digest of the protocol:
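Human umbilical vein endothelial cells co-cultured with peripheral blood mononuclear cells under LPS stimulation; E-selectin measured by ELISA 24 h after chemical dosing. Activity fitted bidirectionally against DMSO as negative control and baseline.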

Read-out in test [6]: Interleukin-8 (IL8), CXCL8 (gene 3576)
The test is described as follows: BSK_LPS_IL8: BioMAP Diversity Plus: LPS Assay for Interleukin-8 (IL8) Biomarker Activity (AID 2283078). The note with it: primary human HUVEC with PBMC; actives raise or lower the signal. A digest of the protocol:
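Human umbilical vein endothelial cells co-cultured with PBMC were stimulated with LPS; IL-8 levels were measured by ELISA 24 h after chemical dosing. Activity was fitted bidirectionally against DMSO as negative control and baseline.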

Test [7] is described as follows: BSK_LPS_SRB: Viability Assessment in the BioMAP Diversity Plus: LPS Assay (AID 2283079).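 Further: total protein by sulforhodamine B absorbance as a cytotoxicity measure; measured one day after compound addition.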 The note with it: primary human HUVEC with PBMC. The method in brief:
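Human umbilical vein endothelial cells co-cultured with PBMC (LPS system) were dosed for 24 h. Total protein was stained with 0.1% sulforhodamine B after 10% TCA fixation, read at 560 nm, and fitted bidirectionally against DMSO baseline.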

Read-out in test [8]: Interleukin-1 alpha (IL1a), IL1A (gene 3552)
The test is described as follows: BSK_LPS_IL1a: BioMAP Diversity Plus: LPS Assay for Interleukin-1 alpha (IL1a) Biomarker Activity (AID 2283080). The note with it: primary human HUVEC with PBMC; actives raise or lower the signal. A digest of the protocol:
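Human umbilical vein endothelial cells co-cultured with peripheral blood mononuclear cells were LPS-stimulated and exposed to test chemicals for 24 h. IL-1 alpha was quantified by ELISA, with bidirectional curve fitting against DMSO as the negative control and baseline.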

Read-out in test [9]: Monocyte Chemoattractant Protein-1 (MCP1), CCL2 (gene 6347)
The test is described as follows: BSK_LPS_MCP1: BioMAP Diversity Plus: LPS Assay for Monocyte Chemoattractant Protein-1 (MCP1) Biomarker Activity (AID 2283081).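 On AC50: secreted MCP-1 protein quantified by ELISA in culture supernatant.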 As to conditions: primary human HUVEC with PBMC; actives raise or lower the signal. A digest of the protocol:
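HUVEC plus PBMC co-culture (human primary cells, LPS system) exposed to test chemical for 24 h; MCP-1 measured by ELISA. Bidirectional curve fitting against DMSO baseline; parallel SRB total-protein staining flags overt cytotoxicity.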

A short description of test [10]: BSK_LPS_PGE2: BioMAP Diversity Plus: LPS Assay for Prostaglandin E2 (PGE2) Biomarker Activity (AID 2283082). The note with it: primary human HUVEC with PBMC; actives raise or lower the signal. A digest of the protocol: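 ELISA read-out of PGE2 from human umbilical vein endothelial cells co-cultured with peripheral blood mononuclear cells under LPS, 24 h post-dose. Gain or loss of signal scored relative to DMSO baseline.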

Read-out in test [11]: Macrophage colony-stimulating factor (MCSF), CSF1 (gene 1435)
The test is described as follows: BSK_LPS_MCSF: BioMAP Diversity Plus: LPS Assay for Macrophage colony-stimulating factor (MCSF) Biomarker Activity (AID 2283083). The note with it: primary human HUVEC with PBMC; actives raise or lower the signal. A digest of the protocol: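 Human umbilical vein endothelial cells co-cultured with peripheral blood mononuclear cells were exposed to compound for 24 h. M-CSF levels were measured by ELISA, and bidirectional curve fitting used DMSO as the negative control and baseline.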

Read-out in test [12]: Tissue Factor, F3 (gene 2152)
The test is described as follows: BSK_LPS_TissueFactor: BioMAP Diversity Plus: LPS Assay for Tissue Factor Biomarker Activity (AID 2283084). As to conditions: primary human HUVEC with PBMC; actives raise or lower the signal. The method in brief:
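Human umbilical vein endothelial cells co-cultured with peripheral blood mononuclear cells were dosed and stimulated with LPS. Cell-surface CD142 was quantified by ELISA at 24 h. Activity was fitted bidirectionally against DMSO baseline.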

Read-out in test [13]: Tumor necrosis factor (Homo sapiens) (UniProt P01375)
The test is described as follows: BSK_LPS_TNFa: BioMAP Diversity Plus: LPS Assay for Tumour Necrosis Factor alpha (TNFa) Biomarker Activity (AID 2283085).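 On AC50: TNFa protein level quantified by ELISA in the co-culture.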 As to conditions: primary human HUVEC with PBMC; actives raise or lower the signal. The method in brief: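 HUVEC/PBMC co-culture, LPS-stimulated; 24 h post-dose; TNFa by ELISA; gain or loss of signal fitted bidirectionally vs DMSO baseline.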

Read-out in test [14]: Vascular cell adhesion molecule 1 (VCAM1), VCAM1 (gene 7412)
The test is described as follows: BSK_LPS_VCAM1: BioMAP Diversity Plus: LPS Assay for Vascular cell adhesion molecule 1 (VCAM1) Biomarker Activity (AID 2283086). The note with it: primary human HUVEC with PBMC; actives raise or lower the signal. A digest of the protocol:
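ELISA read-out of VCAM-1 at 24 h post-dosing in an LPS-driven HUVEC/PBMC primary human co-culture; gain or loss of signal fitted bidirectionally against DMSO baseline. Cytotoxicity tracked in parallel cultures by SRB total-protein staining.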

Read-out in a further test: CD38, CD38 (gene 952)
The test is described as follows: BSK_SAg_CD38: BioMAP Diversity Plus: SAg Assay for CD38 Biomarker Activity (AID 2283087). The note with it: primary human HUVEC with PBMC; actives raise or lower the signal. The method in brief:
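Measures CD38 on a human endothelial/PBMC co-culture driven by SEB and TSST-1, 24 h after compound exposure, using ELISA with fluorescence detection; DMSO defines baseline for bidirectional curve fitting.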

Read-out in test [15]: CD40, CD40 (gene 958)
The test is described as follows: BSK_SAg_CD40: BioMAP Diversity Plus: SAg Assay for CD40 Biomarker Activity (AID 2283088). The note with it: primary human HUVEC with PBMC; actives raise or lower the signal. The method in brief:
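Human umbilical vein endothelial cells co-cultured with PBMC; CD40 levels measured by ELISA with fluorescence read-out 24 h after chemical dosing. Gain or loss of signal fitted bidirectionally against DMSO baseline.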

Read-out in the next test: CD69, CD69 (gene 969)
The test is described as follows: BSK_SAg_CD69: BioMAP Diversity Plus: SAg Assay for CD69 Biomarker Activity (AID 2283089).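 On AC50: cell surface CD69 protein quantified by ELISA with fluorescence detection.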 As to conditions: primary human HUVEC with PBMC; actives raise or lower the signal. A digest of the protocol: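 Values derive from bidirectional fitting relative to DMSO vehicle. Cells: umbilical vein endothelium plus peripheral blood mononuclear cells, treated 24 h before fluorescent ELISA for CD69.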

Read-out in test [16]: Monocyte Chemoattractant Protein-1 (MCP1), CCL2 (gene 6347)
The test is described as follows: BSK_SAg_MCP1: BioMAP Diversity Plus: SAg Assay for Monocyte Chemoattractant Protein-1 (MCP1) Biomarker Activity (AID 2283090). The note with it: primary human HUVEC with PBMC; actives raise or lower the signal. The method in brief: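 Values derive from bidirectional fitting of ELISA-measured MCP1 against DMSO controls. Readings were taken 24 h after dosing human vascular endothelial cells co-cultured with peripheral blood mononuclear cells under superantigen stimulation.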

Read-out in test [17]: CD40, CD40 (gene 958)
The test is described as follows: BSK_LPS_CD40: BioMAP Diversity Plus: LPS Assay for CD40 Biomarker Activity (AID 2283076). As to conditions: primary human HUVEC with PBMC; actives raise or lower the signal. A digest of the protocol:
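Primary human umbilical vein endothelial cells co-cultured with peripheral blood mononuclear cells, LPS-stimulated, were dosed with chemical and read 24 h later. CD40 levels were measured by ELISA and fitted bidirectionally against DMSO as negative control and baseline.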

Calls of active or inactive are those of the source. How the source made its calls: active means hit-call score of the fitted dose curve at least 0.9, where 1 is the maximum; inactive means score below 0.9.

The AC50 is the concentration giving half of the maximal activity seen.

Tumor necrosis factor (Homo sapiens), sequence (P01375 whole entry, looked up): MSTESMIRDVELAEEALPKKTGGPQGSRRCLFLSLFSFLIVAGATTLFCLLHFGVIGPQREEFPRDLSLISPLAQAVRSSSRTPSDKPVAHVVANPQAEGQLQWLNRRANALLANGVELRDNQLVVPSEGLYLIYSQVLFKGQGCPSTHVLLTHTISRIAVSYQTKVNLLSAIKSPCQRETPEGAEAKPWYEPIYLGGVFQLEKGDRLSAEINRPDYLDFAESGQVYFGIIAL
E-selectin (Homo sapiens), sequence (P16581 whole entry, looked up): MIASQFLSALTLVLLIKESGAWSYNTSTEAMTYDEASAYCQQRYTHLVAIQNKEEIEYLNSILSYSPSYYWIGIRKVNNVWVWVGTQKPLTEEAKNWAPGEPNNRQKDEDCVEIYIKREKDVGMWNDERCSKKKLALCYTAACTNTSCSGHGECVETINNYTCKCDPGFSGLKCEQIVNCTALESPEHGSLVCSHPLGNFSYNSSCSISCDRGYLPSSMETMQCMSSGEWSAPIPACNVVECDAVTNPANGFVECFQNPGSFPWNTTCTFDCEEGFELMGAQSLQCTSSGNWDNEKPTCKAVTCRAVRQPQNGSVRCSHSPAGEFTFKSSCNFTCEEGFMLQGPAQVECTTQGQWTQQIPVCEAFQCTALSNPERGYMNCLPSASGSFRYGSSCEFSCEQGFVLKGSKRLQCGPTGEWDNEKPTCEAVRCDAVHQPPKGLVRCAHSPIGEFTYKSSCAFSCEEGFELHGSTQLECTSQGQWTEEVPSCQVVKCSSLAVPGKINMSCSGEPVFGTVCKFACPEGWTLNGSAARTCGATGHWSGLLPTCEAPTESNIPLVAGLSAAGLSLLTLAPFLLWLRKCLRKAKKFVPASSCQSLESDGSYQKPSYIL

Consider `Cc1[nH]c(=O)n(C(C)(C)C)c(=O)c1Cl`, for which the outcome in test [1], in [2], in [3], in [4], in test [5] and in [6] was inactive. Also, the outcome in [7], in test [8], in [9], in [10], in test [11] and in test [12] was inactive. Further, the outcome is “inactive” in [13]; “inactive” in test [14]; “inactive” with CD38, CD38 (gene 952); “inactive” with CD40, CD40 (gene 958) [15]. In addition, the AC50 with CD69, CD69 (gene 969) was 3.68 µM (active); in test [16], 5.42 µM (active).
For `Oc1ccc(Cl)cc1Cc1ccccc1`, the AC50 is 21.1 µM (active) [middle of 7 runs] with CD40, CD40 (gene 958) [17]; 31.3 µM (active) [middle of 6 runs] in [5]; 35.3 µM (active) [middle of 7 runs] in test [6]; 29.3 µM (active) [middle of 7 runs] in [7]; 31.8 µM (active) [middle of 6 runs] in [8]; 32.5 µM (active) [middle of 7 runs] in test [9]. Besides, the AC50 in test [11] is 29.6 µM (active) [middle of 7 runs]; in [12], 33.6 µM (active) [middle of 7 runs]; in test [13], 32 µM (active) [middle of 7 runs]; in test [14], 32.5 µM (active) [middle of 6 runs]; in the test with CD38, CD38 (gene 952) it was 33.6 µM (active) [middle of 6 runs]; with CD40, CD40 (gene 958) [15] it was 29.4 µM (active) [middle of 6 runs]. Besides, the AC50 with CD69, CD69 (gene 969) is 32.7 µM (active) [middle of 7 runs]; in [16] it was 34.9 µM (active) [middle of 7 runs].
With `CCOCN(C(=O)CCl)c1c(C)cccc1CC`, the result in test [1], in [2], in test [4], in test [6], in [8] and in test [10] was inactive. Further, the outcome in [12] was “inactive”; with CD40, CD40 (gene 958) [15], “inactive”. The AC50 was 12.7 µM (active) in test [3]; 14.8 µM (active) with CD40, CD40 (gene 958) [17]; 28.5 µM (active) in test [5]; 22.7 µM (active) in [7]; 31.2 µM (active) in test [9]; 23.9 µM (active) in [11]. Besides, the AC50 is 5.13 µM (active) in test [13]; 20 µM (active) in [14]; 27 µM (active) with CD38, CD38 (gene 952); 11.8 µM (active) with CD69, CD69 (gene 969); 36 µM (active) in test [16].
With `[2H]C1([2H])[n+]2ccccc2-c2cccc[n+]2C1([2H])[2H]`, the outcome in test [1] is “inactive”; in the test with CD40, CD40 (gene 958) [17] it was “inactive”; in [5] it was “inactive”; in [6], “inactive”; in test [7], “inactive”; in test [8] it was “inactive”. Besides, the outcome in [9], in [10], in test [11], in [12], in test [13] and in [14] was inactive. The outcome is “inactive” with CD38, CD38 (gene 952); “inactive” with CD40, CD40 (gene 958) [15]; “inactive” with CD69, CD69 (gene 969); “inactive” in test [16]. Further, the AC50 in [3] is 13.3 µM (active); in [4], 28.9 µM (active).
Consider `CCCN(CCC)c1c([N+](=O)[O-])cc(C(F)(F)F)cc1[N+](=O)[O-]`, for which the outcome in [1], in [2], in [3], in test [4], in test [6] and in [7] was inactive. In addition, the result in test [8], in test [10], in [12], in [13] and in test [16] was inactive. The half-maximal activity concentration (AC50) with CD40, CD40 (gene 958) [17] was 20.4 µM (active); in test [5], 15.2 µM (active); in [9], 36.2 µM (active); in [11] it was 20 µM (active); in test [14] it was 29.3 µM (active); with CD38, CD38 (gene 952) it was 15.2 µM (active). In addition, the AC50 in the test with CD40, CD40 (gene 958) [15] is 29.5 µM (active); with CD69, CD69 (gene 969) it was 30.2 µM (active).

The values are drawn from PubChem BioAssay (EPA / NIEHS).
